# From PubChem BioAssay
# Test: compound effects on multiple myeloma cell viability – MM1S, calcein-AM fluorescence, 48 h, basal, profiling panel (AID 1165);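 also: viability of MM1S multiple myeloma cells under basal unstimulated conditions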
# Conditions: higher = more signal
# Also: test concentration not given here.
row,Compound,z-score
1,C[C@@H](c1ccccc1)N1C(=O)[C@H]2[C@H]3[C@H](O)[C@H](O)CC(=NOC[C@@H](O)COCc4ccco4)[C@H]3CC[C@H]2C1=O,0.352
2,COc1ccc(O[C@H]2C=C[C@@H](C#Cc3ccccc3)O[C@@H]2CO)cc1,-3.57
3,COC(=O)[C@@H]1CC[C@H](C)[C@@H](c2ccc(Br)cc2)N1C[C@@H](O)CN=[N+]=[N-],-0.682
4,CC(C)=CCCC(C)=CCON=C1C[C@@H](O)[C@@H](O)[C@@H]2[C@@H]3C(=O)N(Cc4ccc5c(c4)OCO5)C(=O)[C@@H]3CC[C@@H]12,-0.788

# Test: calcein-AM signal in unstimulated myeloma cells – cell-based, calcein-AM fluorescence, 48 h, PK04 Diversity Set, profiling panel (AID 1166);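 also: cells grown under basal conditions without added stimulus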
# Conditions: RPMI8226 myeloma viability, higher = more signal
row,Compound,z-score
1,C=CC[C@@H]1C=C[C@H](ON=CC[C@@H]2C=C[C@H](OC(C)=O)[C@@H](COC(C)=O)O2)[C@@H](CO)O1,-0.445
2,C=CC[C@@H]1C=C[C@H](ON=C(C)CCN2CCCc3nc(C)c(C)cc32)[C@@H](CO)O1,-1.06
3,CC(=O)OC[C@H]1O[C@H](CC=NO[C@H](C)c2cn([C@@H]3COC[C@H]3O)nn2)C=C[C@@H]1OC(C)=O,0.479
4,CC(=O)OC[C@H]1O[C@H](CCON=C(C)CCN2CCCc3nc(C)c(C)cc32)C=C[C@@H]1OC(C)=O,-1.27
5,CO[C@H]1COC(=O)[C@H](CCSC)NC(=O)CC=C[C@@H](C)[C@H](OC)COC(=O)[C@@H](OCc2ccccc2)C=C[C@@H]1C,0.241
6,CN1CCc2nc(-c3ccccc3)c(-c3ccccc3)cc2C1,0.455
7,CON=C(C)CCN1CCc2nc(-c3ccccc3)c(-c3ccccc3)cc2C1,-1.5
8,CCN1C(=O)[C@H]2[C@@H]3C(=CC[C@H]2C1=O)C(=O)[C@H]1O[C@H]1[C@H]3O,-3.9
9,CC(C)C(=O)N[C@H]1CCCN1C(=O)C=Cc1ccccc1,-0.1
10,CCOC(=O)[C@H](CC(C)C)NC(=O)CCC1CC(OC(=O)NCc2ccc3c(c2)OCO3)CC2(CCCC(COC(=O)NCCC(C)C)O2)O1 (stereo not given in full),0.403
11,COC(=O)CC=C[C@@H](C)[C@@H](C=NOC[C@@H](O)COCc1ccco1)NS(=O)(=O)c1ccc(C)cc1,-0.623
12,CON=C(C)CCN1CCCCc2nc(C)c(C)cc21,0.371
13,CC(=O)OC[C@H]1O[C@H](CCON=C(C)C)C=C[C@@H]1OC(C)=O,-1.12
14,O=C1CCCC=C1C(O)C1CCCCC1 (stereo not given),-0.241
15,COC(=O)CC=C[C@@H](C)[C@@H](C=NOC[C@@H](C)[C@H](OCc1ccccc1)C(C)C)OC,-0.991
16,COC(=O)[C@H](C)NC(=O)CC=C[C@@H](C)[C@@H]1C=C[C@H](O)[C@@H](CO)O1,-0.859
17,C[C@@H](c1ccccc1)N1C(=O)[C@H]2[C@H]3[C@H](O)[C@H](O)CC(=NOCc4ccccc4)[C@@H]3CC[C@H]2C1=O,-2.15
18,O=C1[C@H]2[C@H]3[C@H](O)[C@H](O)CC(=NOC[C@@H](O)COCc4ccco4)[C@@H]3CC[C@H]2C(=O)N1Cc1ccc2c(c1)OCO2,0.677

row,Compound,z-score
1,CCCNC(=O)OC[C@H]1O[C@H](CCON=C2C[C@@H](O)[C@@H](O)[C@@H]3[C@@H]4C(=O)N(CC)C(=O)[C@@H]4CC[C@@H]23)C=C[C@@H]1Oc1ccc(OC)cc1,0.141
2,CC(C)CON=C1C[C@@H](O)[C@@H](O)[C@@H]2[C@@H]3C(=O)N(Cc4ccc5c(c4)OCO5)C(=O)[C@@H]3CC[C@@H]12,-0.51
3,COc1ccc(COC(=O)NN=C2C[C@@H](O)[C@@H](O)[C@@H]3[C@@H]4C(=O)N([C@@H](C)c5ccccc5)C(=O)[C@@H]4CC[C@@H]23)cc1,-1.26
4,C[C@@H]1CC[C@H]2C(=O)N3[C@@H](CC[C@@H](C)[C@@H]3c3ccc(Br)cc3)C(=O)N2[C@H]1c1ccc(Br)cc1,-2.57
5,CCOC(=O)CCN1C(=O)[C@H]2[C@H]3[C@H](O)[C@H](O)CC(=O)[C@@H]3CC[C@H]2C1=O,0.456
6,COC(=O)[C@H](CCSC)NC(=O)CC=C[C@@H](C)CO,-0.581
7,CCOC(=O)[C@H](Cc1ccccc1)NC(=O)CCC1CC(OC(=O)NCc2cccc3ccccc23)CC2(CCCC(COC(=O)NCCOc3ccccc3)O2)O1 (stereo not given in full),-0.634
8,COc1ccc(COC(=O)NN=C2C[C@@H](O)[C@@H](O)[C@@H]3[C@@H]4C(=O)N(c5cccc(Oc6ccccc6)c5)C(=O)[C@@H]4CC[C@H]23)cc1,-1.2
9,COc1ccc(OC[C@@H]2CC3[C@@H](c4ccc(Br)cc4)[C@H](C)CC[C@H]3C(=O)O2)cc1 (stereo not given in full),-0.204
10,COC(=O)[C@H](C)NC(=O)CCC1CC(OC(=O)NCc2cccc3ccccc23)CC2(CCCC(COC(=O)NCCc3ccccc3OC)O2)O1 (stereo not given in full),-1.79
11,COc1ccc(OC[C@@H](CO)OC)cc1,-0.342
12,COc1ccc(COC(=O)NN=C2C[C@@H](O)[C@@H](O)[C@@H]3[C@@H]4C(=O)N(C[C@@H]5CCCO5)C(=O)[C@@H]4CC[C@@H]23)cc1,0.51
13,CCOC(=O)[C@H](CC(C)C)NC(=O)CCC1CC(OC(=O)NCc2ccc3c(c2)OCO3)CC2(CCCC(COC(=O)NCCOc3ccccc3)O2)O1 (stereo not given in full),-1.43
14,C=CC[C@@H]1C=C[C@H](ON=C(C)CCN2CCCCc3nc(C)c(C)cc32)[C@@H](CO)O1,-0.332
15,C[C@@H](c1ccccc1)N1C(=O)[C@H]2[C@H]3[C@H](O)[C@H](O)CC(=NOC[C@@H](O)COCc4ccco4)[C@H]3CC[C@H]2C1=O,-1.83
16,COc1ccc(O[C@H]2C=C[C@@H](C#Cc3ccccc3)O[C@@H]2CO)cc1,-3.67
17,COC(=O)[C@@H]1CC[C@H](C)[C@@H](c2ccc(Br)cc2)N1C[C@@H](O)CN=[N+]=[N-],-1.4
18,CC(C)=CCCC(C)=CCON=C1C[C@@H](O)[C@@H](O)[C@@H]2[C@@H]3C(=O)N(Cc4ccc5c(c4)OCO5)C(=O)[C@@H]3CC[C@@H]12,-0.327
